Records with an inconclusive call do not appear. A call without a number means that no potency is given here. A number with no mark means an inactive call. The source made the active and inactive calls. Calls follow the shape of the dose curve; as a rule, active = well fitted inhibition curve with a large enough effect; inconclusive = small, poorly fitted or top-dose-only effect; inactive = no such curve, though single readings can be large or run the other way.
Columns and labels:
[1] = system: Zika virus NS2B-NS3 protease (unlinked complex); test: Primary screen GU Rhodamine qHTS for Zika virus inhibitors: Unlinked NS2B-NS3 protease assay (AID 1347159); conditions: Recombinant ZIKV NS2B-NS3 protease, Rhodamine110 substrate fluorescence; series mostly up to 107 µM; also: nearly all actives have a fitted effect of over 60% in size
Summary of the method: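 Noncovalent NS2B hydrophilic domain–NS3 protease domain complex (25 nM) preincubated 15 min at room temperature with compounds (up to 114 microM) in 10 mM Tris-HCl pH 8.0, 0.01% Tween 20; 1.5 microM Rhodamine110 substrate added, fluorescence change over 15 min fitted to Hill equation.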

[2] = system: Zika virus NS2B-NS3 protease (linked construct); test: Primary screen NINDS Rhodamine qHTS for Zika virus inhibitors (AID 1347160); conditions: purified NS2B-NS3 protease, Rhodamine110 substrate fluorescence; series mostly up to 57.1 µM; also: nearly all actives have a fitted effect of over 55% in size
Summary of the method: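 Purified linked NS2B-NS3 protease (NS2B hydrophilic domain joined to NS3 protease by flexible linker), 25 nM in 10 mM Tris-HCl pH 8.0, 0.01% Tween 20. Compounds titrated, 15 min preincubation at room temperature; 1.5 microM Rhodamine110 substrate, FITC fluorescence change over 15 min.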

## CC(=O)O[C@@H]1c2c(C)coc2C(=O)[C@@]23O[C@@H]2CC[C@H](C)[C@@]13C
[1]
  Potency: inactive
[2]
  Potency: inactive

## O=[N+]([O-])c1cn2c(n1)OCC(OCc1ccc(OC(F)(F)F)cc1)C2 (configuration not stated)
[1]
  Potency: inactive
[2]
  Potency: inactive

## C[C@@H]1O[C@@H](O[C@H]2[C@H](OC(=O)[C@]34CCC(C)(C)C[C@H]3C3=CCC5[C@@]6(C)C[C@H](O)[C@H](O[C@@H]7O[C@H](CO)[C@@H](O[C@H]8OC[C@](O)(CO)[C@H]8O)[C@H](O)[C@H]7O)[C@@](C)(CO)C6[C@H](O)C[C@@]5(C)[C@]3(C)C[C@H]4O)OC[C@H](O)[C@@H]2O)[C@H](O)[C@H](O)[C@H]1O[C@@H]1OC[C@@H](O)[C@H](O[C@@H]2OC[C@](O)(CO)[C@H]2O)[C@H]1O (some centres not stated)
[1]
  activity change, negative = inhibition: 20.8% [at 19.1 µM]
[2]
  activity change, negative = inhibition: 33.3% [at 10.7 µM]

## CC(O)c1cc(C(=O)N[C@@H](C)Cn2ccc(-c3ccc(C#N)c(Cl)c3)n2)n[nH]1 (some centres not stated)
[1]
  Potency: inactive
[2]
  Potency: inactive

## CCC1C(=O)OC23C=C[C@@H]4C(C(=O)O)=CO[C@H](O[C@@H]12)[C@@H]43 (some centres not stated)
[1]
  Potency: inactive
[2]
  Potency: inactive

## COC(=O)C1=CO[C@@H](O[C@@H]2O[C@H](CO)[C@@H](O)[C@H](O)[C@H]2O)[C@@H]2C(CO)=CC[C@]12O
[1]
  Potency: inactive
[2]
  Potency: inactive

## C/C=C/c1cc(OC)c2c(c1)[C@@H](C)[C@@H](c1ccc(O)c(OC)c1)O2
[1]
  Potency: inactive
[2]
  Potency: inactive

## C[C@@]1(O)[C@H](O)[C@@H](CO)O[C@H]1n1ccc(N)nc1=O
[1]
  Potency: inactive
[2]
  Potency: inactive

## CN(C)C(=O)NC1CCC(CCN2CCN(c3cccc(Cl)c3Cl)CC2)CC1 (configuration not stated)
[1]
  activity change, negative = inhibition: 13.9% [at 19.1 µM]
[2]
  outcome: inactive [at 10.7 µM]

## C=CC(C)(C)c1[nH]c2cc3c(cc2c1CC1NC(=O)C2CCCN2C1=O)C=CC(C)(C)O3 (configuration not stated)
[1]
  Potency: inactive
[2]
  Potency: inactive

## C=CC1C(OC2OC(CO)C(O)C(O)C2O)OC=C(C(=O)OC)C1CC(=O)OCC1C(C)C(O)CC1C(CO)COC(=O)CC1C(C(=O)O)=COC(OC2OC(CO)C(O)C(O)C2O)/C1=C\C (configuration not stated)
[1]
  Potency: inactive
[2]
  Potency: inactive

## COc1ccc(CC2NCCc3c2[nH]c2ccc(C)cc32)cc1OC (configuration not stated)
[1]
  Potency: inactive
[2]
  Potency: inactive

## CC(=O)OC1CC2(C)C3=CCC4(C)C5C(O)C(O)C(C(C)C)C5(C)CCC4(C)C3CCC2C(C)(C)C1OC1OC(CO)C(O)C(O)C1O (configuration not stated)
[1]
  Potency: inactive
[2]
  Potency: inactive

## O=C(c1cn(Cc2cncn2Cc2ccc(Br)cc2)cc1-c1cccc2ccccc12)N1CCOCC1
[1]
  Potency: inactive
[2]
  Potency: inactive

## COC(=O)CCc1cc2ccoc2c(OC)c1O[C@@H]1O[C@H](CO)[C@@H](O)[C@H](O)[C@H]1O
[1]
  Potency: inactive
[2]
  Potency: inactive

## COC(=O)N(C)c1c(N)nc(-c2nn(Cc3ccccc3F)c3ncccc23)nc1N
[1]
  Potency: inactive
[2]
  Potency: inactive

## O=C1N=C(N2CCOCC2)CN1c1ccc(Cl)cc1
[1]
  Potency: inactive
[2]
  Potency: inactive

## C[C@@H]1O[C@@H](O[C@@H]2[C@@H](O)[C@H](O[C@H]3[C@H](O[C@H]4CC[C@@]5(C)C(CC[C@]6(C)C5CC=C5[C@@H]7CC(C)(C)CC[C@]7(C(=O)O[C@@H]7O[C@H](CO)[C@@H](O)[C@H](O)[C@H]7O[C@@H]7O[C@@H](C)[C@H](O[C@@H]8O[C@@H](C)[C@H](O)[C@@H](O)[C@H]8O)[C@@H](O)[C@H]7O)CC[C@]56C)[C@@]4(C)CO)O[C@H](C(=O)O)[C@@H](O)[C@@H]3O)O[C@H](CO)[C@H]2O)[C@H](O)[C@H](O)[C@H]1O (some centres not stated)
[1]
  activity change, negative = inhibition: 22.9% [at 19.1 µM]
[2]
  activity change, negative = inhibition: 3.12% [at 10.7 µM]

## C[C@]12C[C@@H](O)[C@@H]3C[C@@]1(O[C@@H]1O[C@H](CO)[C@@H](O)[C@H](O)[C@H]1O)[C@]3(COC(=O)c1ccccc1)C(=O)O2
[1]
  Potency: inactive
[2]
  Potency: inactive

## O=C(Nc1ccccc1-c1cn2c(CN3CCNCC3)csc2n1)c1ccc2ccccc2n1
[1]
  Potency: inactive
[2]
  Potency: inactive

## O=C(O)[C@@H]1C[C@H]2C[C@@H](CCc3nn[nH]n3)CC[C@H]2CN1
[1]
  Potency: inactive
[2]
  Potency: inactive

## NC1(C(=O)NC(CCO)c2ccc(Cl)cc2)CCN(c2ncnc3[nH]ccc23)CC1 (configuration not stated)
[1]
  Potency: inactive
[2]
  Potency: inactive

## Cc1ccc([N+](=O)[O-])cc1S(=O)(=O)N(C)/N=C/c1cnc2ccc(Br)cn12
[1]
  Potency: inactive
[2]
  Potency: inactive

## CC1=C(C(=O)O)/C(=C\CO[C@@H]2O[C@H](CO)[C@@H](O)[C@H](O)[C@H]2O)C(OC(=O)/C=C/c2ccc(O)cc2)C1 (some centres not stated)
[1]
  Potency: inactive
[2]
  Potency: inactive

## CS(=O)(=O)NCC1CCC(Nc2nc3c(s2)CCSc2ccccc2-3)CC1 (configuration not stated)
[1]
  Potency: inactive
[2]
  Potency: inactive

## Cn1c2ccc(F)cc2c2c(C(=O)N3CCCC3)cn(-c3ccccc3)c(=O)c21
[1]
  Potency: inactive
[2]
  Potency: inactive
